The source made the active and inactive calls.
Key:
[1] = optical density shifts of acrAB sulA E. coli – strain DRC41, OD650, 48 h, E. coli filamentation inducer project, primary screen (AID 1152); settings: higher = more signal, called active from +8 up or from −8 down;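 further: E. coli MC1000 strain DRC41 lacking acrAB efflux pump and sulA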
[2] = probe aLefty1 binding on compound microarray – biochemical, small-molecule microarray, 635/667 nm fluorescence, primary screen (AID 1153); settings: higher = more signal;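 further: score merges spot fluorescence with signal-to-noise ratio from the scanned slide images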
[3] = plasmodial surface anion channel blockers, osmotic lysis – cell-based, P. falciparum Indochina, OD700, 1 h, primary screen (AID 1154); settings: P. falciparum Indochina infected RBC osmotic lysis, higher = more signal, called active from +8 up or from −8 down
[4] = plasmodial surface anion channel blockers, osmotic lysis – cell-based, P. falciparum Indochina, OD700, 2 h, primary screen (AID 1155);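 further: lysis reports solute entry through the parasite surface anion channel PSAC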; settings: P. falciparum Indochina infected erythrocytes, higher = more signal, called active from +8 up or from −8 down
[5] = changes in parasitized red cell lysis, either direction – P. falciparum Indochina, OD700, 3 h, PSAC antagonist project, primary screen (AID 1156); settings: P. falciparum-infected erythrocytes, osmotic lysis, higher = more signal, called active from +8 up or from −8 down
[6] = plasmodial surface anion channel blockers, osmotic lysis – cell-based, P. falciparum Indochina, OD700, 18 h, primary screen (AID 1157); settings: P. falciparum Indochina infected erythrocytes, osmotic lysis OD700, 18 h; higher = more signal, called active from +8 up or from −8 down
[7] = S6 kinase pathway phospho-S6 level changes – cell-based, A549, cytoblot, luminescence, serum-stimulated, primary screen (AID 1158); settings: 5 h, higher = more signal;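 further: serum-stimulated A549 lung adenocarcinoma cells; signal is phosphorylated S6 detected by cytoblot immunostaining with HRP secondary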
[8] = molecular target: NADPH oxidase 2 (Homo sapiens) (UniProt P04839); experiment: compounds shifting NOX2 Amplex Red fluorescence – cell-based, HEK293-NOX2, PMA-stimulated, NOX inhibitor project, primary screen (AID 1159); settings: 45 min, higher = more signal, called active from +8 up or from −8 down; further: test concentration not given here
[9] = molecular target: NADPH oxidase 4 (Homo sapiens) (UniProt Q9NPH5); experiment: compounds shifting NOX4 Amplex Red fluorescence – cell-based, HEK293-NOX4, tetracycline-induced, NOX inhibitor project, primary screen (AID 1160); settings: HEK293-NOX4, Amplex Red H2O2 fluorescence, 45 min; higher = more signal, called active from +8 up or from −8 down
[10] = molecular target: NADPH oxidase 5 (Homo sapiens) (UniProt Q96PH1); experiment: compounds shifting NOX5 Amplex Red fluorescence – cell-based, HEK293-NOX5, NOX inhibitor project, primary screen (AID 1161); settings: HEK293-NOX5, ionomycin, 45 min, higher = more signal
[11] = compound effects on lung adenocarcinoma cell viability – A549, calcein-AM fluorescence, 48 h, basal, profiling panel (AID 1162); settings: higher = more signal; further: test concentration not given here
[12] = compound effects on differentiated 3T3-L1 adipocyte viability – cell-based, 3T3-L1 adipocytes, calcein-AM fluorescence, 48 h, basal, profiling panel (AID 1163); settings: 3T3-L1 adipocytes viability, higher = more signal; further: test concentration not given here
[13] = compound effects on hepatocellular carcinoma cell viability – HepG2, calcein-AM fluorescence, 48 h, basal, profiling panel (AID 1164); settings: higher = more signal; further: test concentration not given here
[14] = compound effects on multiple myeloma cell viability – MM1S, calcein-AM fluorescence, 48 h, basal, profiling panel (AID 1165); settings: higher = more signal;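 further: viability of MM1S multiple myeloma cells under basal unstimulated conditions; test concentration not given here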
[15] = calcein-AM signal in unstimulated myeloma cells – cell-based, calcein-AM fluorescence, 48 h, PK04 Diversity Set, profiling panel (AID 1166); settings: RPMI8226 myeloma viability, higher = more signal;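 further: cells grown under basal conditions without added stimulus; test concentration not given here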
[16] = JC-1 mitochondrial signal, unstimulated HepG2 cells – cell-based, JC-1 fluorescence, 24 h, 100 nL compound, profiling panel (AID 1167); settings: HepG2 mitochondrial potential, higher = more signal; further: test concentration not given here
[17] = JC-1 mitochondrial signal, unstimulated adipocytes – cell-based, JC-1 fluorescence, 3T3-L1 adipocytes, 24 h, 100 nL compound, profiling panel (AID 1168); settings: JC-1 mitochondrial fluorescence, higher = more signal, called active from +8 up or from −8 down; further: test concentration not given here
[18] = JC-1 mitochondrial signal, unstimulated myeloma cells – cell-based, JC-1 fluorescence, RPMI8226, 24 h, 100 nL compound, profiling panel (AID 1169); settings: JC-1 mitochondrial potential fluorescence, higher = more signal; further: test concentration not given here
[19] = JC-1 mitochondrial signal, unstimulated MM1S myeloma – cell-based, JC-1 fluorescence, 24 h, 100 nL compound, profiling panel (AID 1170); settings: MM1S mitochondrial potential, higher = more signal; further: test concentration not given here
[20] = resazurin metabolic signal in A549 cells – cell-based, resazurin fluorescence, 24 h, PK04 Diversity Set, profiling panel (AID 1171); settings: A549 viability, higher = more signal, called active from +8 up or from −8 down; further: test concentration not given here

Chain of NADPH oxidase 4 (Homo sapiens) (Q9NPH5 whole entry, looked up): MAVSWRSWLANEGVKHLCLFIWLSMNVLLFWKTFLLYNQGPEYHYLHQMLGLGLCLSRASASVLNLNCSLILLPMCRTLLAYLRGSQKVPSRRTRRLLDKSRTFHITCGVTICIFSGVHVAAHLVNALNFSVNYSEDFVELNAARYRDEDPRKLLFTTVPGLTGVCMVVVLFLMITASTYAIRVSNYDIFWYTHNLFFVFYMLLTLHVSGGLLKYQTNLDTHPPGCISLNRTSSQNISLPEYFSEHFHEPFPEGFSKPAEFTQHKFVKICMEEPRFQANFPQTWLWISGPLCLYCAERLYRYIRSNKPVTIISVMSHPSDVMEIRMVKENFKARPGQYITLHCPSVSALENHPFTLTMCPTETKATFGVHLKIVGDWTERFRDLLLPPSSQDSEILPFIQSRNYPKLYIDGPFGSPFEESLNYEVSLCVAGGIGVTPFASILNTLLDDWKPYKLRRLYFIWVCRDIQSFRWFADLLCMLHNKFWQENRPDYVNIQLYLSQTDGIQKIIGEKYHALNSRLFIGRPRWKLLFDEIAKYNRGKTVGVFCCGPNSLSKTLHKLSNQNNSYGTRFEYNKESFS
Chain of NADPH oxidase 5 (Homo sapiens) (Q96PH1 whole entry, looked up): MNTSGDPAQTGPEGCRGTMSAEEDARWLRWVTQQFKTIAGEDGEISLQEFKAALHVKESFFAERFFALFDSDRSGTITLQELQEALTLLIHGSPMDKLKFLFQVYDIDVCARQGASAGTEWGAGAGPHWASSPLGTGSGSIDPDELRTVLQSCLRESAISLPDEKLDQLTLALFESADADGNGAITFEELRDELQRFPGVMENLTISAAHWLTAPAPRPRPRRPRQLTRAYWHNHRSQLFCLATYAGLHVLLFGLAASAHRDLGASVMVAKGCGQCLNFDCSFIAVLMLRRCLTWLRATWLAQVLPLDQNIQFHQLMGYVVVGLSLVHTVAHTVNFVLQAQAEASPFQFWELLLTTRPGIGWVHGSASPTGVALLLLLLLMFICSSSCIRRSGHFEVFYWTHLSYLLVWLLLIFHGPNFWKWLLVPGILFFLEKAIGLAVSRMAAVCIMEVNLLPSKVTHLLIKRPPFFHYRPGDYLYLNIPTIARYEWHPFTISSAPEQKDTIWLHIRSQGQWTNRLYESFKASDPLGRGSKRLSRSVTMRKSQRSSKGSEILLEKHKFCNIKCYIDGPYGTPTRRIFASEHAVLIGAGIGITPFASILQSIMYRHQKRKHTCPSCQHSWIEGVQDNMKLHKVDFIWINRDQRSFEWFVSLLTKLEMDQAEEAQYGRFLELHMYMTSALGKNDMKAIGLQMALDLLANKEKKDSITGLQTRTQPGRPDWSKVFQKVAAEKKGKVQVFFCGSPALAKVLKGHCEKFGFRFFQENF
Chain of NADPH oxidase 2 (Homo sapiens) (P04839 whole entry, looked up): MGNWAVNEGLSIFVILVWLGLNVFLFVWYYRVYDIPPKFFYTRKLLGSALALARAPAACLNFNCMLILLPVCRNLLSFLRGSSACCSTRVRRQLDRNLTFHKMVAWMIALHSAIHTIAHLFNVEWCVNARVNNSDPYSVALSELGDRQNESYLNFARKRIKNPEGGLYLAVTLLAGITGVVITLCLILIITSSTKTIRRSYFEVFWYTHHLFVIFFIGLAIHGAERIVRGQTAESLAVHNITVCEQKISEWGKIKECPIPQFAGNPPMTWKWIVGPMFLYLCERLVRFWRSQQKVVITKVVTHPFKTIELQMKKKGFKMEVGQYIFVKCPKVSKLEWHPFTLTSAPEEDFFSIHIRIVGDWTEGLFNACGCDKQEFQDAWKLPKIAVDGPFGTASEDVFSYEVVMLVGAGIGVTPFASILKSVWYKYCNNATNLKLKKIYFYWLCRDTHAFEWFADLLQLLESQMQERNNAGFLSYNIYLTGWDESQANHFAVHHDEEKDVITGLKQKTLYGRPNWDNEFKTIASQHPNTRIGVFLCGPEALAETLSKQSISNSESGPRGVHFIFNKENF

| Compound | z-score [1] | composite z-score [2] | z-score [3] | z-score [4] | z-score [5] | z-score [6] | z-score [7] | z-score [8] | z-score [9] | z-score [10] | z-score [11] | z-score [12] | z-score [13] | z-score [14] | z-score [15] | z-score [16] | z-score [17] | z-score [18] | z-score [19] | z-score [20] |
| --- | --- | --- | --- | --- | --- | --- | --- | --- | --- | --- | --- | --- | --- | --- | --- | --- | --- | --- | --- | --- |
| C#C[C@@H](CC)O[Si](C#CCCCC#N)(C(C)C)C(C)C | 0.527 (inactive) | -0.117 | 1.58 (inactive) | 1.14 (inactive) | 0.186 (inactive) | 0.676 (inactive) | -0.336 | 1.03 (inactive) | -0.222 (inactive) | 1.31 | -0.533 | -0.87 | -0.168 | -3.16 | -0.501 | -0.626 | 0.117 (inactive) | -0.45 | -1.73 | -0.0413 (inactive) |
| [N-]=[N+]=Nc1ccccc1C[C@]1(C(=O)O)N=C(c2ccc(OCCCO)cc2)O[C@H]1c1ccccc1N=[N+]=[N-] | 0.476 (inactive) | 0.612 | 30.8 (active) | 27.6 (active) | 2.88 (inactive) | 4.45 (inactive) | -0.0428 | -2.72 (inactive) | 0.551 (inactive) | -2.15 | -0.35 | 0.22 | 0.0698 | -2.38 | -1.43 | -0.914 | -0.424 (inactive) | -0.739 | 0.51 | -0.371 (inactive) |
| NC(=O)NCC#Cc1ccc2c(c1)[C@]1(C(=O)N2)[C@H](C(=O)N2CCN(c3ncccn3)CC2)[C@H]2C(=O)O[C@H](c3ccccc3)[C@H](c3ccccc3)N2[C@@H]1c1ccc(OCCO)cc1 | 0.682 (inactive) | 0.309 | 5.91 (inactive) | 1.66 (inactive) | -0.015 (inactive) | 0.689 (inactive) | -0.24 | 1.44 (inactive) | 1.1 (inactive) | 1.12 | 0.0404 | -0.33 | -1.12 | -0.444 | 0.86 | -1.95 | 1.54 (inactive) | -0.504 | -0.445 | 0.75 (inactive) |
| COc1ccc([Si](C)(C)[C@H]2[C@H](CCO)O[C@@]3(C(=O)N(Cc4ccccc4)c4ccc(N5CCOC5=O)cc43)[C@@H]2C)cc1 | -0.261 (inactive) | -0.0025 | 5.86 (inactive) | 1.9 (inactive) | -0.307 (inactive) | 0.913 (inactive) | 0.577 | -1.36 (inactive) | 1.71 (inactive) | 2.27 | -0.119 | -0.325 | -2.09 | -2.13 | -3.4 | -0.203 | 0.69 (inactive) | -1.11 | -1.68 | -1.94 (inactive) |
| Cc1ccc(S[C@]2(C(=O)NCc3ccccc3)CC(=O)N(Cc3cc(C(F)(F)F)cc(C(F)(F)F)c3)[C@@H]2c2ccc(CO)cc2I)cc1 | 1.66 (inactive) | 0.0903 | 3.13 (inactive) | 0.769 (inactive) | -0.0654 (inactive) | 0.598 (inactive) | 0.209 | 1.69 (inactive) | -1.24 (inactive) | 1.28 | 0.666 | 0.336 | -0.165 | -1.87 | -2.22 | 0.994 | -0.00208 (inactive) | -0.133 | -0.713 | 0.772 (inactive) |
| COc1cc2c(cc1O)C(c1cccs1)N(Cc1sc3ccccc3c1Cl)CC2 (stereo not given) | -1.49 (inactive) | 0.0479 | 10.4 (active) | 3.63 (inactive) | -0.333 (inactive) | 2.24 (inactive) | -0.511 | -3.92 (inactive) | -2.48 (inactive) | -3.48 | -3.77 | 0.623 | -4.6 | -3.27 | -4.2 | -3.1 | -0.197 (inactive) | -0.894 | -0.194 | -0.403 (inactive) |
| O=c1cccc(-c2ccco2)o1 | -1.13 (inactive) | -0.103 | 0.128 (inactive) | 0.0564 (inactive) | -0.394 (inactive) | 0.143 (inactive) | -0.397 | 0.523 (inactive) | -0.772 (inactive) | -0.722 | -0.69 | 0.474 | 0.219 | 0.0393 | -0.159 | -0.79 | 1.1 (inactive) | 0.773 | -0.605 | -0.214 (inactive) |
| CCCNC(=O)[C@@]1(Sc2ccc(C)cc2)CC(=O)N(C(C)C)[C@@H]1c1ccc(CO)cc1I | -0.236 (inactive) | -0.0046 | 5.82 (inactive) | 0.424 (inactive) | 0.0627 (inactive) | 0.108 (inactive) | -0.198 | 2.46 (inactive) | -2.43 (inactive) | 0.276 | 0.505 | 0.49 | -0.658 | -2.65 | -2.09 | 0.632 | -0.769 (inactive) | -0.919 | -1.02 | -0.0866 (inactive) |
| Cc1ccc(F)cc1S(=O)(=O)N[C@@H]1CCN(Cc2cccc3[nH]ccc23)C1 | -1.41 (inactive) | -0.007 | 1.27 (inactive) | 0.137 (inactive) | 0.0401 (inactive) | 0.451 (inactive) | -0.453 | 0.116 (inactive) | -0.746 (inactive) | -0.541 | 0.139 | -0.658 | -0.415 | -1.14 | -0.864 | 0.0617 | -0.65 (inactive) | 0.263 | -0.161 | -0.398 (inactive) |

Reference: PubChem BioAssay
